Results on 9 compounds are retold here after PubChem BioAssay (NCI).

Compounds without any hit were thinned out: in the full panel of roughly 83,000, 20% have a hit.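 Values shown are percent growth following 48 h exposure of cells in 96-well plates to a single concentration of compound; below 10 was considered active.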 Values without a mark were called inactive. Calls of active or inactive are those of the source.

Assay in all cases: NCI-60 one-dose screen, 48 h (100 = growth as untreated, 0 = no growth, -100 = all killed)
Holding throughout (details): 10 µM unless noted

Assay [1] concerns SR leukemia.
Assay [2] deals with RPMI-8226 leukemia.
Assay [3] relates to OVCAR-8 ovarian.
In assay [4] the test system is OVCAR-5 ovarian.
Assay [5] concerns OVCAR-4 ovarian.
Assay [6] deals with SK-OV-3 ovarian.
For assay [7], the system named is IGROV1 ovarian.
The test system of assay [8] is OVCAR-3 ovarian.
Assay [9] deals with HS 578T breast.
The subject of assay [10] is NCI/ADR-RES ovarian.
Assay [11] has as its system T-47D breast.
For assay [12], the system named is BT-549 breast.
The test system of assay [13] is MDA-MB-435 melanoma.
The test system of assay [14] is SW-620 colon.
Assay [15] concerns MCF7 breast.
Assay [16] deals with HCT-116 colon.
Assay [17] has as its system HCC-2998 colon.
The test system of assay [18] is KM12 colon.
Assay [19] deals with MOLT-4 leukemia.

In the case of `COC(=O)[C@@H](C)C[C@H](Cc1ccccc1)NC(=O)c1csc([C@@H](C[C@H](C(C)C)N(C)C(=O)[C@@H](NC(=O)[C@H]2CCCCN2C)C(C)C)OC(C)=O)n1`, the growth is 6.8% (active) in assay [1]; 8.34% (active) in assay [2]; 22.7% in [3]; 26.4% in assay [4]; 44.6% in [5]; 13.4% in assay [6]. In addition, the growth was 25.7% in [7]; -24.4% (active) in [8]; -2.62% (active) in assay [9]; 5.63% (active) in assay [10]; 54.7% in assay [11]; -20.5% (active) in [12]. Moreover, the growth in assay [13] is -54.7% (active); in [14] it was 22.9%; in [15] it was 19.6%; in [16], -21.2% (active); in assay [17], 12.9%; in assay [18], 4.46% (active).
Take `CC(C)(C)C(=O)OCOP(=O)(OCOC(=O)C(C)(C)C)C1CCCN(O)C1=O` (centres undefined): the growth in [1] was 13.7%; in assay [2] it was -18% (active); in assay [3] it was 5.69% (active); in assay [4] it was 32.5%; in assay [5] it was 11.2%; in assay [6], 12.2%. The growth in [7] is -4.01% (active); in [8] it was 4.08% (active); in [9] it was -8.85% (active); in assay [10] it was 1.93% (active); in assay [11], 8.21% (active); in assay [12], 4.85% (active). Besides, the growth in assay [13] is 36.6%; in [14], 22.9%; in [15] it was 0.807% (active); in assay [16], 1.32% (active); in assay [17], 5.6% (active); in [18], -3.46% (active).
Turning to `CC(=O)[C@H]1CC[C@H]2[C@@H]3CC[C@H]4C[C@H](N)CC[C@]4(C)[C@H]3CC[C@]12C`, the growth in assay [1] was 32.3%; in assay [2] it was 58.9%; in assay [3] it was 90%; in assay [4] it was 82.7%; in assay [5], 84.1%; in assay [6] it was 109%. Besides, the growth is 81.6% in assay [7]; 74.5% in [8]; 82% in assay [9]; 89.4% in assay [10]; 91% in assay [11]; 70.5% in [12]. The growth in assay [13] was 65.1%; in [14], 72.2%; in assay [15], 70.6%; in assay [16], 40.6%; in [17], 92.8%; in assay [18], 80.2%.
As to `C/C1=C/C(=O)O[C@@H]2C[C@@H](CC[C@H](C)/C=C\C=C\CC1)O[C@@](O)([C@@H]1CSC(=O)N1CO)C2`, the growth was 33.4% in assay [19]; 50.7% in assay [2]; 42.8% in [3]; -3.16% (active) in [4]; 20.4% in assay [5]; -14.1% (active) in assay [6]. Further, the growth was -7.34% (active) in assay [8]; -48.7% (active) in assay [9]; 47.6% in [10]; 56.8% in [11]; -13.3% (active) in assay [12]; 32% in assay [13]. Moreover, the growth is 53.2% in assay [14]; 56.8% in [15]; 27.2% in assay [16]; 34.7% in assay [17]; 62% in [18].
`COc1ccc(Nc2ccnc3cc(Cl)ccc23)cc1CN(CCCl)CCCl`: the growth in assay [1] was -0.721% (active); in [2], -25.8% (active); in assay [3], -39.3% (active); in [4], -26.1% (active); in assay [5], -15.3% (active); in assay [6] it was 8.86% (active). Moreover, the growth in [7] was -36% (active); in assay [8] it was -49.3% (active); in assay [9] it was -27.6% (active); in assay [10], -40.4% (active); in assay [11], -7.47% (active); in [12], -50.6% (active). The growth in assay [13] is -88.3% (active); in assay [14] it was -28.6% (active); in assay [15] it was -10.7% (active); in assay [16] it was -79.8% (active); in assay [17] it was -79.5% (active); in assay [18], -62.6% (active).
In the case of `Clc1ccc(CSC(Cn2ccnc2)c2ccc(Cl)cc2Cl)cc1` (centres undefined), the growth was 1.87% (active) in [19]; 29.8% in assay [2]; 14.3% in [3]; 25.9% in assay [5]; 71.9% in assay [6]; 29.1% in assay [7]. The growth in [8] is 38.8%; in [9], 63.5%; in [10], 14.1%; in assay [11] it was 29.5%; in assay [12], 4.34% (active); in assay [13] it was 31.4%. Also, the growth in assay [14] is 29.2%; in assay [15], 20.9%; in assay [16] it was 7.38% (active); in assay [17], 36.1%; in [18] it was 16.1%.
Regarding `N#CC1C(C#N)C2CCC1C1C2N1c1ccccc1` (centres undefined), the growth in assay [1] was 91.5%; in assay [2] it was 95.8%; in [3] it was 114%; in assay [4] it was 92.4%; in assay [5] it was 106%; in assay [6] it was 100%. Moreover, the growth is 85.1% in assay [7]; 107% in assay [8]; 112% in [9]; 111% in assay [10]; 108% in assay [11]; 98.1% in [12]. The growth in assay [13] was 107%; in [14] it was 100%; in [15], 101%; in assay [16] it was 95.1%; in [17], 102%; in assay [18], 102%.
Regarding `NC(=S)c1cn(C2OC(CO)C(O)C2O)c2ncnc(N)c12` (centres undefined), the growth in [1] is -50.4% (active); in [2], -39.8% (active); in assay [3], 3.53% (active); in [4], -29.6% (active); in assay [5] it was -7.48% (active); in [6] it was 17%. The growth in assay [7] was 0.391% (active); in assay [8], -26.2% (active); in [9], -25.4% (active); in assay [10], -25.8% (active); in assay [11] it was -16.9% (active); in [12], -43.1% (active). Further, the growth is -40.5% (active) in assay [13]; -27.6% (active) in assay [14]; 2.36% (active) in assay [15]; -16.3% (active) in assay [16]; -44.8% (active) in assay [17]; -14.9% (active) in [18].
For the compound `Cc1ccc(C(=O)NCCCOc2ccc(N3C(N)=NC(N)=NC3(C)C)cc2Cl)cc1S(=O)(=O)F`, the growth in [19] is 119%; in [3], 77.2%; in [4], 51.6%; in [5], 111%; in assay [6], 101%; in assay [7], -28.2% (active). Moreover, the growth in assay [8] is 121%; in assay [9], 109%; in assay [10], 108%; in [11], 104%; in [12], 64.8%; in [13], 73.1%. Besides, the growth in assay [14] is 65.1%; in [15], 75.4%; in assay [16] it was 62.2%; in assay [17] it was 89.8%; in assay [18] it was 74.4%.
